# Laboratory results from ChEMBL document CHEMBL5606458, “ASAP - ZIKV NS2B-NS3 protease fluorescence single point” (2024).
# In all, about 2,700 compounds went through this assay and about 160 (5.9%) showed an effect of 50% or more. For the sample, strong results were picked, then their nearest neighbours and some compounds at random.
# Biological target: Nonstructural protein 3 (Zika virus) (UniProt A0A024AXB9)
# [1] = PRVABC59, Concentration 50.0 uM, Number of replicates 1.0
# [2] = PRVABC59, Concentration 15.0 uM, Number of replicates 1.0
# Sequence of Nonstructural protein 3 (Zika virus) (A0A024AXB9 as listed by the source): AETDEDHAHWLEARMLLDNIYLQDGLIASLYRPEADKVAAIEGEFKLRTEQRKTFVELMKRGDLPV
compound,measurement,setting,value
COc1cc(NC(=O)C2CCN(c3ccc(C=O)cc3)CC2)cc(OC)c1,inhibition,[1],28%
O=Cc1ccc(N2CCC(C(=O)Nc3c(Cl)cc(Cl)cc3Br)CC2)cc1,inhibition,[1],22.3%
O=Cc1ccc(N2CCC(C(=O)Nc3cc(Cl)cc([N+](=O)[O-])c3O)CC2)cc1,inhibition,[1],93.4%
O=Cc1ccc(N2CCC(C(=O)Nc3ccc(Cl)c(Cl)c3)CC2)cc1,inhibition,[1],22.8%
O=Cc1ccc(N2CCC(C(=O)Nc3ccc([N+](=O)[O-])cc3Cl)CC2)cc1,inhibition,[1],39.8%
O=Cc1ccc(N2CCC(C(=O)Nc3cc(Cl)c(O)c(Cl)c3)CC2)cc1,inhibition,[1],98.7%
O=Cc1ccc(N2CCC(C(=O)Nc3ccc(O)cc3[N+](=O)[O-])CC2)cc1,inhibition,[1],38.4%
O=Cc1ccc(N2CCC(C(=O)Nc3cc(Cl)cc(Cl)c3O)CC2)cc1,inhibition,[1],92.4%
O=Cc1ccc(N2CCC(C(=O)Nc3cc(Cl)c(F)c(Cl)c3)CC2)cc1,inhibition,[1],20.1%
O=Cc1ccc(N2CCC(C(=O)Nc3cc(Cl)ccc3Br)CC2)cc1,inhibition,[1],19.5%
Cc1cc(-c2nn(C)cc2NC(=O)c2ccccc2C(F)(F)F)[nH]n1,inhibition,"PRVABC59, Concentration 49.5 uM, Number of replicates 2.0, Standard deviation 1.8946804704330402 %",-3.15%
same,inhibition,"PRVABC59, Concentration 99.01 uM, Number of replicates 2.0, Standard deviation 0.666066751064398 %",-1.39%
same,inhibition,"PRVABC59, Concentration 198.0 uM, Number of replicates 2.0, Standard deviation 1.3743584908968294 %",2.3%
O=C(Nc1cnc(Br)c(Cl)n1)c1cc(Cl)ccc1NS(=O)(=O)c1ccc(Oc2ccccc2Cl)cc1,inhibition,[2],20.6%
O=Cc1ccc(N2CCC(C(=O)NCCc3ccc(C(F)(F)F)cc3)CC2)cc1,inhibition,[1],25.7%
CCOC(=O)c1cc(Cn2cc(C3CCNCC3)c(C)n2)on1,inhibition,"PRVABC59, Concentration 49.5 uM, Number of replicates 2.0, Standard deviation 3.597880558823145 %",-0.431%
same,inhibition,"PRVABC59, Concentration 99.01 uM, Number of replicates 2.0, Standard deviation 3.9852172616025077 %",-1.41%
same,inhibition,"PRVABC59, Concentration 198.0 uM, Number of replicates 2.0, Standard deviation 1.6156285466659275 %",-2.54%
CC1(C)[C@H]2CC[C@]1(C)[C@H](NC(=O)C1CCN(c3ccc(C=O)cc3)CC1)C2,inhibition,[1],-4.03%
O=Cc1ccc(N2CCC(C(=O)Nc3cccc(Cl)c3Br)CC2)cc1,inhibition,[1],21%
c1cnc(N2CCOCC2)c(CN2CC[C@H](c3c[nH]c4ccccc34)C2)c1,inhibition,"PRVABC59, Concentration 49.5 uM, Number of replicates 2.0, Standard deviation 0.5816150455075427 %",4.93%
same,inhibition,"PRVABC59, Concentration 99.01 uM, Number of replicates 2.0, Standard deviation 1.6761828626765602 %",10.2%
same,inhibition,"PRVABC59, Concentration 198.0 uM, Number of replicates 2.0, Standard deviation 1.4600963075359947 %",18.9%
Nc1cccc2c(Cl)ccnc12,inhibition,"PRVABC59, Concentration 49.95 uM, Number of replicates 2.0, Standard deviation 13.26082141913299 %",25%
same,inhibition,"PRVABC59, Concentration 99.9 uM, Number of replicates 2.0, Standard deviation 5.807935528538471 %",61.3%
Nc1ccc(Cl)c2cccnc12,inhibition,"PRVABC59, Concentration 99.9 uM, Number of replicates 2.0, Standard deviation 7.433905478836123 %",-9.18%
Nc1ccc(Cl)c2ncccc12,inhibition,"PRVABC59, Concentration 49.95 uM, Number of replicates 2.0, Standard deviation 10.856665376334321 %",2.86%
same,inhibition,"PRVABC59, Concentration 99.9 uM, Number of replicates 2.0, Standard deviation 9.901328830284072 %",10.8%
Cc1ccc(CN(C(=O)C2CCN(c3ccc(C=O)cc3)CC2)C2CC2)s1,inhibition,[1],27.6%
Cc1cc(CO)c2cccc(Cc3ccccc3NC(=O)c3nc(N)n[nH]3)c2n1,inhibition,"PRVABC59, Concentration 49.95 uM, Number of replicates 2.0, Standard deviation 1.1858913556413317 %",-1.17%
same,inhibition,"PRVABC59, Concentration 99.9 uM, Number of replicates 2.0, Standard deviation 1.6592298829189325 %",2.56%
Cc1cc(CO)c2cccc(NC(=O)c3nc(N)n[nH]3)c2n1,inhibition,"PRVABC59, Concentration 49.95 uM, Number of replicates 2.0, Standard deviation 1.6810779662500097 %",28.9%
same,inhibition,"PRVABC59, Concentration 99.9 uM, Number of replicates 2.0, Standard deviation 2.6897269039186593 %",60.8%
CC(=O)N[C@@H](CCCN)C(=O)Nc1cccc2c(Cl)cc(C)nc12,inhibition,"PRVABC59, Concentration 99.9 uM, Number of replicates 2.0, Standard deviation 3.96053156793845 %",2.63%
Cc1cc(CO)c2cccc(NC(=O)Cc3cccc(CN)c3)c2n1,inhibition,"PRVABC59, Concentration 49.95 uM, Number of replicates 2.0, Standard deviation 2.002239649301327 %",8.36%
same,inhibition,"PRVABC59, Concentration 99.9 uM, Number of replicates 2.0, Standard deviation 0.9082841415474754 %",22.1%
Cc1cc(CO)c2cccc(NC(=O)CCN)c2n1,inhibition,"PRVABC59, Concentration 49.95 uM, Number of replicates 2.0, Standard deviation 0.34164167967973086 %",58.9%
same,inhibition,"PRVABC59, Concentration 99.9 uM, Number of replicates 2.0, Standard deviation 0.25939261057290325 %",94.2%
Cc1cc(CO)c2cccc(NC(=O)[C@@H](N)CCN)c2n1,inhibition,"PRVABC59, Concentration 49.95 uM, Number of replicates 2.0, Standard deviation 10.156724992387474 %",7.81%
same,inhibition,"PRVABC59, Concentration 99.9 uM, Number of replicates 2.0, Standard deviation 27.740304464442595 %",6.58%
Cc1cc(CO)c2cccc(Cc3cccc(NC(=O)c4nc(N)n[nH]4)c3)c2n1,inhibition,"PRVABC59, Concentration 49.95 uM, Number of replicates 2.0, Standard deviation 3.2981012364268594 %",-0.767%
same,inhibition,"PRVABC59, Concentration 99.9 uM, Number of replicates 2.0, Standard deviation 3.2421151330326254 %",4.54%
CC(=O)N[C@@H](CCCCN)C(=O)Nc1cccc2c(Cl)cc(C)nc12,inhibition,"PRVABC59, Concentration 49.95 uM, Number of replicates 2.0, Standard deviation 3.802363243631691 %",19.9%
same,inhibition,"PRVABC59, Concentration 99.9 uM, Number of replicates 2.0, Standard deviation 2.8723353743500515 %",37.2%
Cc1cc(Cl)c2cccc(NC(=O)CCN)c2n1,inhibition,"PRVABC59, Concentration 49.95 uM, Number of replicates 2.0, Standard deviation 0.2024559271573544 %",95.1%
same,inhibition,"PRVABC59, Concentration 99.9 uM, Number of replicates 2.0, Standard deviation 0.15816464699422608 %",91.2%
O=C(Nc1c(Cl)cncc1Cl)c1cc(Cl)ccc1NS(=O)(=O)c1ccc(Oc2ccccc2Cl)cc1,inhibition,[2],22%
O=Cc1ccc(N2CCC(C(=O)NC[C@@H](c3ccc(Cl)cc3)N3CCCC3)CC2)cc1,inhibition,[1],18.7%
O=Cc1ccc(N2CCC(C(=O)Nc3nc4cc(Cl)ccc4s3)CC2)cc1,inhibition,[1],22.7%
CN1CCN(c2ccccc2NC(=O)C2CCN(c3ccc(C=O)cc3)CC2)CC1,inhibition,[1],22.1%
N[C@@H]1CCCC[C@H]1C(=O)Nc1cccc2cccnc12,inhibition,"PRVABC59, Concentration 99.9 uM, Number of replicates 2.0, Standard deviation 1.8980185851288 %",-8.2%
O=C(Nc1cccc2cccnc12)C1CCNCC1,inhibition,"PRVABC59, Concentration 49.95 uM, Number of replicates 2.0, Standard deviation 0.5440976068370852 %",42.6%
same,inhibition,"PRVABC59, Concentration 99.9 uM, Number of replicates 2.0, Standard deviation 0.5440976068370852 %",92%
CC(=O)N[C@@H](CCCN)C(=O)Nc1cccc2cccnc12,inhibition,"PRVABC59, Concentration 49.95 uM, Number of replicates 2.0, Standard deviation 1.6196420224622259 %",19.2%
same,inhibition,"PRVABC59, Concentration 99.9 uM, Number of replicates 2.0, Standard deviation 2.0688397621434533 %",38.7%
O=C(c1cc(Cl)ccc1NS(=O)(=O)c1ccc(Oc2ccccc2Cl)cc1)N1CCC(O)(c2ccc(Cl)cc2)CC1,inhibition,[2],26.1%
C[C@@H](NC(=O)c1cc(Cl)ccc1NS(=O)(=O)c1ccc(Oc2ccccc2Cl)cc1)c1cccc(Br)c1,inhibition,[2],35.8%
O=C(N[C@H](CO)Cc1ccc(Cl)cc1)c1cc(Cl)ccc1NS(=O)(=O)c1ccc(Oc2ccccc2Cl)cc1,inhibition,[2],50.2%
O=C(N[C@@H](CO)Cc1ccccc1)c1cc(Cl)ccc1NS(=O)(=O)c1ccc(Oc2ccccc2Cl)cc1,inhibition,[2],33.2%
O=C(NCC(c1ccccc1)c1ccccc1)c1cc(Cl)ccc1NS(=O)(=O)c1ccc(Oc2ccccc2Cl)cc1,inhibition,[2],12.2%
O=C(N[C@H](CO)CC1CCCCC1)c1cc(Cl)ccc1NS(=O)(=O)c1ccc(Oc2ccccc2Cl)cc1,inhibition,[2],40.7%
O=C(N[C@H](c1ccccc1)c1ccco1)c1cc(Cl)ccc1NS(=O)(=O)c1ccc(Oc2ccccc2Cl)cc1,inhibition,[2],53.4%
O=C(N[C@@H](Cc1ccccc1)c1ccccc1)c1cc(Cl)ccc1NS(=O)(=O)c1ccc(Oc2ccccc2Cl)cc1,inhibition,[2],28.3%
O=C(NC(c1ccccc1)c1ccccc1)c1cc(Cl)ccc1NS(=O)(=O)c1ccc(Oc2ccccc2Cl)cc1,inhibition,[2],55%
O=C(N[C@@H](c1ccccc1)c1ccc(Br)cc1)c1cc(Cl)ccc1NS(=O)(=O)c1ccc(Oc2ccccc2Cl)cc1,inhibition,[2],8.89%
Cc1ccc2ccccc2c1NC(=O)c1cc(Cl)ccc1NS(=O)(=O)c1ccc(Oc2ccccc2Cl)cc1,inhibition,[2],26.4%
O=Cc1ccc(N2CCC(C(=O)N3CCC(Oc4ncccn4)CC3)CC2)cc1,inhibition,[1],25.2%
O=Cc1ccc(N2CCC(C(=O)Nc3cc(Cl)nc(Cl)n3)CC2)cc1,inhibition,[1],17.4%
O=C(O)c1cccc(NC(=O)c2cccc(Br)c2)c1,inhibition,"PRVABC59, Concentration 49.5 uM, Number of replicates 2.0, Standard deviation 2.5009940749301487 %",-0.982%
same,inhibition,"PRVABC59, Concentration 99.01 uM, Number of replicates 2.0, Standard deviation 3.0157213975013266 %",0.926%
same,inhibition,"PRVABC59, Concentration 198.0 uM, Number of replicates 2.0, Standard deviation 3.887437163113113 %",4.65%
CC(C)(CNC(=O)c1cc(Cl)ccc1NS(=O)(=O)c1ccc(Oc2ccccc2Cl)cc1)c1cccc(Cl)c1,inhibition,[2],47.6%
O=C(NC1CCN(Cc2ccccc2)CC1)c1cc(Cl)ccc1NS(=O)(=O)c1ccc(Oc2ccccc2Cl)cc1,inhibition,[2],8.32%
O=Cc1ccc(N2CCC(C(=O)NCc3cc(F)ccc3Br)CC2)cc1,inhibition,"PRVABC59, Concentration 10.0 uM, Number of replicates 1.0",4.33%
